Bioassay records (PubChem)
Compounds with a hit are over-represented: about 12% of the library has one in this group of screens.
SARS PLP yeast: qHTS of Yeast-based Assay for SARS-CoV PLP. S. cerevisiae expressing SARS-CoV PLpro, growth rescue. Potency, µM (highest dose often 32.9 µM), inactives show at the top dose activity, positive = growth rescue, actives largely listed as activators. 330,000 compounds, 0.19% hits. AID 485353, 2010; calls by dose curve; also: 0% is about no effect; nearly all actives have a fitted effect of over 55% in size
AmpC no deterg: qHTS Inhibitors of AmpC Beta-Lactamase (assay without detergent) | AmpC nitrocefin hydrolysis, absorbance 480 nm, 0.0001% Triton | Potency, µM (titrated, usually from 57.1 µM), without a hit: top-dose activity change, negative = inhibition, most hits filed as inhibitors | 330,000 compounds, 0.52% hits | P00811;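 also: plate controls were no compound for no effect and no enzyme for full effect; nearly all actives have a fitted effect of over 20% in size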
Target sequence (P00811 whole entry, looked up): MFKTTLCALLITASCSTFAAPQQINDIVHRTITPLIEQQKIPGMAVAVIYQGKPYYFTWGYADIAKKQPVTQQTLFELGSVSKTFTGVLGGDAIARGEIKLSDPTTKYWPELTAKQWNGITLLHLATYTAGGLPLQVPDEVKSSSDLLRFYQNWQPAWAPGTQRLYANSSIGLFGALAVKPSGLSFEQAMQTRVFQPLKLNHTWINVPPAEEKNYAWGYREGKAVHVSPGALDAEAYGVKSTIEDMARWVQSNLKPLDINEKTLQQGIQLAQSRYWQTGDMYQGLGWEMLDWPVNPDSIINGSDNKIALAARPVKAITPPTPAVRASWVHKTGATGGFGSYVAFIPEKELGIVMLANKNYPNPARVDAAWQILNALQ
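AmpC (5.3 nM in the dispensed reagent) in 20 mM phosphate pH 7.0 with 0.01% (detergent screen) or 0.0001% Triton X-100 was preincubated with compounds for 15 min at room temperature. Nitrocefin was then added from an 800 uM solution, and hydrolysis was followed at 480 nm.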
AmpC detergent: qHTS Inhibitors of AmpC Beta-Lactamase (assay with detergent) | AmpC hydrolysis of nitrocefin, absorbance 480 nm, 0.01% Triton | 370,000 compounds, 0.041% hits | Potency, µM (doses to about 114 µM), without a hit: at the highest dose activity change, negative = inhibition, actives largely listed as inhibitors | P00811 | AID 485294, 2010;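 also: 0% = no-compound wells and -100% = no-enzyme wells; nearly all actives have a fitted effect of over 25% in size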
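AmpC (5.3 nM in the dispensed reagent) in 20 mM phosphate pH 7.0 with 0.01% (detergent screen) or 0.0001% Triton X-100 was preincubated with compounds for 15 min at room temperature. Nitrocefin was then added from an 800 uM solution, and hydrolysis was followed at 480 nm.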
Sm TGR block: qHTS Assay for the Inhibitors of Schistosoma Mansoni Peroxiredoxins; Potency, µM (series often up to 114 µM), inactives show top-dose activity change, negative = inhibition, hits mostly inhibitors; AID 485364, 2010; Schistosoma mansoni thioredoxin glutathione reductase (TGR), Q962Y6; 360,000 compounds, 3% hits; purified TGR, DTNB reduction, TNB absorbance 405 nm; also: % is scaled to controls: 0 for no effect and ±100 for the full control effect; nearly all actives have a fitted effect of over 60% in size
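Kinetic colorimetric format: TGR-catalysed, NADPH-driven DTNB reduction monitored via TNB absorbance. Enzyme dispensed at 20 nM; compound exposure 15 min at room temperature before reaction start.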
Pf growth 96h: Primary qHTS for delayed death inhibitors of the malarial parasite plastid, 96 hour incubation; Potency, µM (highest dose often 28.7 µM), for inactives: at the highest dose activity change, negative = inhibition, hits mostly inhibitors; 320,000 compounds, 6.9% hits; AID 504834, 2011; P. falciparum luciferase reporter growth, 96 h; also: % is scaled to controls: 0 for no effect and ±100 for the full control effect
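Parasite growth measured via integrated firefly luciferase reporter in P. falciparum. Infected erythrocytes at 2% hematocrit, 0.05% parasitemia final were treated 96 hours at 37 C under 5% CO2, and luminescence was read.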
Pf growth 48h: Primary qHTS for delayed death inhibitors of the malarial parasite plastid, 48 hour incubation. Potency, µM (top dose mostly 28.7 µM), for the others: top-dose activity change, negative = inhibition, most hits filed as inhibitors. 310,000 compounds, 5.9% hits. P. falciparum luciferase growth in erythrocytes, 48 h; also: % is scaled to controls: 0 for no effect and ±100 for the full control effect
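Luciferase-expressing P. falciparum in infected erythrocytes (2% hematocrit, 0.1% parasitemia final) in RPMI 1640/0.5% Albumax were exposed to compound for 48 hours at 37 C, 5% CO2; growth read as luminescence.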
* hit, by the source's call; u = inconclusive; x = no result shown; [ ] = another dose, or the depositor's remark. Unless noted, calls follow the shape of the dose curve; as a rule, active = well fitted curve in the direction sought with a large enough effect; inconclusive = small, poorly fitted or top-dose-only effect, or another doubt; inactive = no such curve, though single readings can be large; an effect the other way counts as inactive or inconclusive. Potency is read from the fitted curve at half-maximal effect.

SMILES	SARS PLP yeast	AmpC no deterg	AmpC detergent	Sm TGR block	Pf growth 96h	Pf growth 48h
CCSc1nnc(NC(=O)C2CCCN(S(=O)(=O)c3cnc[nH]3)C2)s1 (stereo not drawn)	11%	45µM*	8%	3%	0%	10%
CCOc1ccc(C2CC(c3c(O)n(C4CCCCC4)c(=O)[nH]c3=O)=Nc3ccccc3S2)cc1 (stereo not drawn)	x	x	-5%	1%	x	x
CCOc1ccc(C(=O)Nc2ccc3nn(-c4ccc(OC)c(Cl)c4)nc3c2)cc1	x	x	-8%	5%	x	x
O=C1c2cccc3cccc(c23)C(=O)N1CC1CCN(CC(O)COCc2ccc3c(c2)OCO3)CC1 (stereo not drawn)	6%	96%	-4%	-4%	u	9.3µM*
CCC(C)NC(=O)c1ccccc1NC(=O)COc1ccc(OC)cc1 (stereo not drawn)	7%	-5%	0%	4%	x	u
C#CCOCCOCCOCCNc1nc(N2CCN(C(=O)CCCCCCCCCCNC(=O)[C@H](CCCCN)n3cc(CCO)nn3)CC2)nc(N2CCN(C(=O)CCCCCCCCCCNC(=O)[C@H](CCCCN)n3cc(CCCC(=O)O)nn3)CC2)n1	-5%	303%	u	-11%	u	u
O=C1N(c2ccccc2C(F)(F)F)O[C@]1(c1ccccc1)C1CCCC1	4%	-26%	5%	2%	1.3µM*	1.7µM*
Cc1ccc(CNC(=O)CC(C)S(=O)(=O)c2ccc3c(c2)NC(=O)CO3)cc1 (stereo not drawn)	2%	-21%	-1%	4%	9.3µM*	6%
C#CCNC(=O)C1=C[C@H](C2CC2)C[C@H](OCCCCO)O1	0%	12%	10%	45µM*	10%	-7%
Cc1ccc(NC(=O)COc2ccccc2)cc1S(=O)(=O)N1CCCCCC1	0%	-20%	u	-1%	u	u
CCSc1nnc(NC(=O)COc2ccccc2)s1	-1%	-22%	-7%	8%	0%	x
Cc1ccccc1-c1n[nH]c(=S)n1/N=C/C=C/c1ccco1	1%	10µM*	3%	14µM*	9%	1%
O=C(Nc1ccc(Cl)c(C(F)(F)F)c1)C1CCCN(S(=O)(=O)c2cnc[nH]2)C1 (stereo not drawn)	-3%	-22%	-13%	-24%	10µM*	u
COc1ccc(C)cc1S(=O)(=O)N(CC(=O)Nc1cc([N+](=O)[O-])ccc1C)c1ccc(C)c(C)c1	9%	-18%	-9%	-3%	u	10µM*
CNC(=O)c1cc(Nc2nnc(-c3ccc(O)cc3)c3ccccc23)ccc1OC	-1%	-34%	6%	1%	23%	u
C=C1CN(Cc2ccccc2)S(=O)(=O)c2ccccc21	0%	-25%	0%	18µM*	-8%	u
Cc1nc2nc(C)c(CCC(=O)N3CCN(c4ccccn4)CC3)c(C)n2n1	3%	3%	-3%	7%	13%	-3%
CC(C)(C)NC(=S)NCc1ccco1	-28%	-46%	u	25µM*	u	u
CCN1CCN(CCCNC(=O)CS(=O)(=O)Cc2nc(-c3cccc(OC)c3)oc2C)CC1	3%	28%	-4%	-17%	2%	3%
CC1CC(C)CN(CCOc2ccccc2-c2ccccc2)C1 (stereo not drawn)	-21%	47%	-5%	7%	10µM*	u
Cc1cc(-c2ccc(C)c(S(=O)(=O)NCCCN3CCN(c4ccccc4F)CC3)c2)on1	-10%	52%	2%	9%	4.7µM*	u
Cc1ccc2c(c1)c1c3n2CCN(CC(O)CNC(C)C)C3CCC1 (stereo not drawn)	1%	-4%	u	42%	13µM*	u
O=S1(=O)CC(O)C(Nc2ccc(Cl)cc2)C1 (stereo not drawn)	14%	-10%	4%	2%	3.7µM*	10%
COc1ccc(-c2cc(C(=O)Nc3c(Cl)cc(Cl)cc3Cl)c3ccccc3n2)cc1OC	7%	-22%	0%	0%	u	13µM*
CCc1nnc(NS(=O)(=O)c2ccc(NS(=O)(=O)c3ccc(NC(C)=O)cc3)cc2)s1	13%	-13%	-2%	-6%	29%	x
SMILES	SARS PLP yeast	AmpC no deterg	AmpC detergent	Sm TGR block	Pf growth 96h	Pf growth 48h
COc1ccccc1NS(=O)(=O)c1cccc(C(=O)N2CCN(C/C=C/c3ccccc3)CC2)c1	-5%	204%	-1%	-19%	8.3µM*	5.9µM*
O=C(CN1C(=O)c2ccccc2C1=O)Oc1ccc(F)cc1	17%	-7%	0%	7%	-13%	32%
COc1ccc(CC(=O)N2CCc3cc(OC)c(OC)cc3C2)cc1	-1%	1%	3%	2%	-2%	6%
Cc1ccc(C)c(NC(=O)Cn2c(=O)n(Cc3ccco3)c(=O)c3oc4ccccc4c32)c1	x	x	-5%	-11%	x	x
COCc1cc(C)nc(SCC(=O)Nc2cccc(C)c2C)c1C#N	6%	-36%	-6%	4%	u	u
CCCCc1nc2ccccc2n2c(-c3ccc(C)cc3)c3c(=O)n(C)c(=O)n(C)c3c12	x	x	15%	9%	x	x
COc1cccc(NC(=O)CN2CCCN(S(=O)(=O)c3ccc(Br)cc3)CC2)c1	x	x	-3%	-18%	x	x
O=S1(=O)CC(O)C(NCCO)C1 (stereo not drawn)	-5%	-11%	u	7%	1%	4%
COc1ccc(CCNC(=S)Nc2cccc(C)c2)cc1	29%	-11%	4%	-8%	194%	-4%
CC(C)(C)OC(=O)N1CCC(c2c(C(=O)NCCCN3CCc4ccccc4C3)cnn2-c2ccccc2)CC1	x	x	18%	0%	x	x
CC(C)COc1ccc(CN=C(N)N=C(N)N)cc1Cl	-6%	0%	-12%	-5%	u	2.9µM*
O=C(O)/C(=C\c1ccc(-c2ccc(F)cc2)o1)c1ccccc1	-7%	-38%	-11%	18µM*	24%	-6%
CC(CCc1ccccc1)NC(=O)CCCn1ncn2c(cc3occc32)c1=O (stereo not drawn)	1%	29%	-6%	-10%	u	u
Cc1ccc(NC(=O)c2ccc(F)cc2)nc1	5%	-25%	-7%	4%	5.2µM*	-9%
CCOC(=O)CNC(=O)N1CCCC(C(=O)c2ccc3c(c2)OCO3)C1 (stereo not drawn)	1%	-2%	-9%	0%[57.1 µM]	12µM*	2%
COc1ccc(-c2nc3ccccc3n3c(-c4ccccc4)c4c(=O)n(C)c(=O)n(C)c4c23)cc1OC	x	x	7%	-4%	x	x
CC(=O)N1CC=C2C(C#N)=C(N)C(C#N)(C#N)[C@H](c3ccoc3)[C@H]2C1	6%	-9%	-14%	u	53%	-9%
